A selection: hits, their analogues and other compounds. The true share with any hit is near 27%.
sEH inh = inhibitors of human soluble epoxide hydrolase. P34913. recombinant human sEH enzymatic activity assay. inhibition, % at 2 µM. 91,000 compounds, 0.34% hits; in the data active = inhibition above about 80%
CYP2C19 inh = human CYP2C19 inhibition | CYP2C19 Supersomes, luciferin-H EGE luminescence, 30 min | inhibition, % at 5 µM | 96,000 compounds, 21% hits | AID 778;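 active = CYP2C19 inhibition above a set limit at 5 µM in the primary screen, cut at about 50% in these data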;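 note: plate controls were negative control wells for no effect and 2.5 mM tranylcypromine positive control for full effect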
CYP2C9 act = increases human cytochrome P450 2C9 activity; P11712; recombinant CYP2C9, luciferin-H conversion, luminescence; hits give high values; factor 1 = untreated enzyme, 0 = blocked; activation factor at 5 µM; 96,000 compounds, 1.4% hits; AID 1024;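 active = activation factor of 2 or more for CYP2C9 at a 5 µM dose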;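 note: 0 = sulfaphenazole-blocked wells and 1 = vehicle-only wells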
Target sequence (P11712 whole entry, looked up): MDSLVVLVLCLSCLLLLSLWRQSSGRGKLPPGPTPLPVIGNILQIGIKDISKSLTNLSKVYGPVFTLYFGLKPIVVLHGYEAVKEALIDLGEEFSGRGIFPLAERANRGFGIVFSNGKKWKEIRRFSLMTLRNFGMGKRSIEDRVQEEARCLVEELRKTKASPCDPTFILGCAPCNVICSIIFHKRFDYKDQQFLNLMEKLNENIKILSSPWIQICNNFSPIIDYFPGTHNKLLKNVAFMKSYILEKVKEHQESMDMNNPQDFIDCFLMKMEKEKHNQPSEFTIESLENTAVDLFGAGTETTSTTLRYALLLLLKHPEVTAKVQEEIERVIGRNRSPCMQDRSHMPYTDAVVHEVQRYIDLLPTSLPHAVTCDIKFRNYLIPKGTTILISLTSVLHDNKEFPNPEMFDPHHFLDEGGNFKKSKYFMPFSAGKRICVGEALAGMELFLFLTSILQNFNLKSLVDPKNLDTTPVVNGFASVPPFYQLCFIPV
CYP2C9 inh = blocks human cytochrome P450 2C9. P11712. CYP2C9 Supersomes, luciferin-H conversion, luminescence. inhibition, % at 5 µM. 96,000 compounds, 20% hits;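 active = blocking of liver enzyme CYP2C9 beyond about 50% at 5 µM, limit read from the data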
CYP2C19 act = increases human CYP2C19 enzyme activity. P33261. recombinant CYP2C19, luciferin-H EGE luminescence; hits give high values; 0 = fully inhibited enzyme, 1 = untreated enzyme. activation factor at 5 µM. 96,000 tested, under 10 active;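 active = activation factor of at least 2 at 5 µM in the primary screen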;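 note: 0 = wells with 2.5 mM tranylcypromine and 1 = vehicle-only wells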
sEH act = activators of human soluble epoxide hydrolase; P34913; purified human sEH enzymatic activity, activator screen; activation, % at 2 µM; 91,000 compounds, 0.04% hits; AID 717; in the data active = activation above about 37%
The depositor's hits bear a star; / = not tested or not shown.

SMILES	sEH inh	CYP2C19 inh	CYP2C9 act	CYP2C9 inh	CYP2C19 act	sEH act
Cn1c(SCC(N)=O)nnc1C1CCN(S(=O)(=O)c2ccccc2C(F)(F)F)CC1	12.7	-4.7	2*	-103.4	1	-13.0
COc1ccccc1N1CCN(C(=O)CSc2ccc3c(C)cc(C)nc3n2)CC1	8.9	/	/	/	/	-11.1
O=S(=O)(c1ccccc1)n1ccc(-c2cnc(-c3ccccc3)s2)n1	-4.4	12.5	0.2	78.5*	0.9	6.3
O=C(CCc1ccc(S(=O)(=O)N2CCOCC2)cc1)N1CCN(Cc2ccc3c(c2)OCO3)CC1	17.3	39.2	0.2	77.4*	0.6	-18.2
CCOC(=O)CSc1cc(CSc2ccccc2)nc(-c2ccccc2)n1	7.1	57.1*	0.7	29.7	0.4	-5.5
CCCCNc1nc2ccccc2n1CC(=O)N1CCc2ccccc2C1	-8.9	58.4*	0.6	37.3	0.4	10.6
Cc1sc2ncn(-n3c(C)ccc3C)c(=O)c2c1C	-10.2	47.2	0.8	18.2	0.5	9.8
Cc1noc(C)c1S(=O)(=O)N1CCCC(C(=O)N2CCC(C)CC2)C1 (stereo not given)	-20.0	-0.3	1	-1.4	1	22.5
COc1ccc(N2CCN(C(=O)CN(c3cccc(Br)c3)S(C)(=O)=O)CC2)cc1	-4.0	5.1	1.3	-29.1	0.9	5.5
COC(=O)c1[nH]c2cc(OC)c(OC)cc2c1NC(=O)Oc1ccccc1	-17.5	-14.5	0.7	26.2	1.1	16.9
CCOc1ccc(OCC)c(NC(=O)C2CCCN(c3nc(C)cc(C)n3)C2)c1 (stereo not given)	/	73.2*	0.2	75.9*	0.3	/
CC(C)(Oc1ccc(Cl)cc1)C(=O)NCCCn1ccnc1	16.6	100.1*	0.1	87.0*	0	-15.5
O=C(CCC(NC(=O)OCc1ccccc1)C(=O)OCC(=O)N1CCCCC1)OCC(=O)N1CCCCC1 (stereo not given)	-6.3	83.2*	0.1	91.7*	0.2	9.3
CCc1cc(=O)oc2cc(OS(C)(=O)=O)ccc12	3.5	/	/	/	/	-0.3
CCOc1ccc(C2CC(c3ccccc3C)n3ncnc3N2)cc1 (stereo not given)	/	63.5*	1	2.7	0.4	/
CCOC(=O)c1ccc(S(=O)(=O)N2CCC(C(=O)OCC)CC2)cc1	5.8	19.4	0.8	19.4	0.8	-4.6
O=C(/C=C/c1ccc(Cl)cc1)NCCSc1ccccc1	9.9	31.9	1	-1.7	0.7	-11.3
CN(c1ccc(C(=O)O)cc1)S(=O)(=O)c1ccccc1	/	7.1	0.9	9.5	0.9	/
O=C(N/N=C/c1ccccc1Cl)c1cccc(F)c1	26.1	43.7	0.7	29.2	0.6	-25.8
Nc1cccc2c1C(=O)N(C(=O)c1ccc(Cl)c(S(=O)(=O)N3CCCCCC3)c1)C2=O	-3.0	3.6	0.9	11.2	1	6.1
CCn1c(SCC(=O)Nc2ccc(OCc3ccccc3)cc2)nnc1-c1ccco1	/	6.9	0.7	28.3	0.9	/
O=C1c2cccnc2C(=O)N1c1cccc(-c2nc3ccccc3o2)c1	-6.3	3.0	1.1	-5.7	1	10.4
Cc1ccc(C(C)C)c(OCc2ccc(-c3nnco3)cc2)c1	/	85.9*	0.6	39.8	0.1	/
COc1ccccc1-c1cc(C(=O)Nc2c(F)cc(F)cc2Br)no1	-7.1	-3.0	1.1	-9.1	1	8.4
CCOc1ccccc1CNC(=O)c1cc2oc3ccccc3c2n1C	13.1	33.5	1.9	-85.7	0.7	-14.1
SMILES	sEH inh	CYP2C19 inh	CYP2C9 act	CYP2C9 inh	CYP2C19 act	sEH act
Cc1ccc(-n2ncc(C(=O)N3CCc4ccccc4C3)c2NC(=O)c2ccco2)cc1C	4.0	/	/	/	/	-1.7
CCc1nc(OCCN(C)C)c2oc3ccccc3c2n1	-0.9	-9.2	0.9	5.6	1.1	4.3
Cc1noc(C)c1C(=O)NCCCc1ccccc1	/	53.0*	0.5	52.6*	0.5	/
CCCc1nc(SCC(=O)Nc2cc(C)on2)c2ccccc2n1	21.3	10.4	0.7	32.0	0.9	-21.5
CCOC(=O)C1CCN(C(=O)CN(Cc2ccc(Cl)cc2)S(C)(=O)=O)CC1	3.2	42.0	0.8	18.2	0.6	-2.0
CC(C)(C)c1ccc(S(=O)(=O)n2c(CN3CCOCC3)nc3ccccc32)cc1	1.0	14.6	0.9	14.1	0.9	-1.8
Cc1nnc2ccc(N3CCN(C(=O)c4ccccc4)CC3)nn12	13.8	17.3	1.2	-17.2	0.8	-11.8
CCOc1cc(C(=O)CSc2nnc(CNc3ccc(Cl)cc3)o2)ccc1NC(=O)CC	-12.5	42.4	0.7	30.6	0.6	11.3
N#Cc1cn(CCOc2ccccc2F)c2ccccc12	3.3	98.1*	0	99.6*	0	-1.0
COc1ccc(Cl)cc1N(CC(=O)Nc1ccc2c(c1)OCO2)S(C)(=O)=O	2.4	94.9*	0.1	85.9*	0.1	-1.2
NC(=O)CN1CCN(C(=O)Nc2ccccc2)CC1	/	-3.9	1.1	-7.3	1	/
COc1cc(C2Nc3ccccc3C(=O)N2c2ccc3c(c2)OCCO3)ccc1OCC(C)C (stereo not given)	-3.1	70.3*	0	98.6*	0.3	2.2
Cn1ccnc1C(O)c1cc(C(C)(C)C)c(O)c(C(C)(C)C)c1 (stereo not given)	-7.6	23.6	0.2	76.4*	0.8	5.1
O=C(NCCc1ccc(Cl)cc1)C1CCN(S(=O)(=O)c2ccc(-n3cnnn3)cc2)CC1	9.4	0.2	1	3.7	1	-8.5
O=C(c1oc2ccccc2c1CSCc1ccccc1)N1CCN(c2ncccn2)CC1	5.5	62.3*	0.2	79.7*	0.4	-5.8
COC(=O)C(CC(=O)c1ccc(Br)cc1)n1ccnc1 (stereo not given)	-7.8	95.5*	0.2	80.8*	0	8.2
O=C(CCn1c(=O)sc2ccccc21)NCCC1=CCCCC1	/	88.2*	1.7	-74.9	0.1	/
COc1cc(CNCc2ccco2)ccc1OCc1ccccc1	-9.4	52.3*	1.1	-13.1	0.5	7.3
CC(=O)N1CCCc2cc(S(=O)(=O)NC(C(=O)NC(C)c3ccccc3)C(C)C)ccc21 (stereo not given)	/	10.1	0.9	12.7	0.9	/
CC(C)C(c1nnnn1Cc1ccc(F)cc1)N1CCN(Cc2ccc3c(c2)OCO3)CC1 (stereo not given)	-13.6	86.9*	0.3	72.1*	0.1	18.2
O=C(CSc1nccc(-c2ccc(Br)cc2)n1)NCCc1ccccc1	/	62.2*	0.5	47.4	0.4	/
O=C1c2ccccc2C(=O)N1Cc1nn2c(-c3ccc(Cl)cc3)nnc2s1	/	34.4	1.2	-21.5	0.7	/
O=C(NC(Cc1c[nH]c2ccccc12)C(=O)O)c1ccco1 (stereo not given)	-16.4	-2.5	0.5	46.5	1	17.3
CCOC(=O)c1ccc(NC(=O)CSc2nnc(-c3ccncc3)n2C)cc1	2.5	69.4*	0.3	72.8*	0.3	0.5

Source: PubChem
